Experimental findings from PubChem BioAssay (Tox21) are described below.

Records with an inconclusive call do not appear. Unmarked numbers belong to inactive results. Active and inactive are the calls of the source. Unless noted, calls come from the whole dose curve; as a rule, active = well fitted curve in the direction sought with a large enough effect in the repeat runs; inconclusive = weak or mixed curves; inactive = no such curve, though single readings can be large; an effect the other way counts as inactive or inconclusive.

Assay [1] is described as follows: qHTS assay to identify small molecule antagonists of the glucocorticoid receptor (GR) signaling pathway - cell viability counter screen (AID 720693). Note: nearly all actives have a fitted effect of over 55% in size.
Assay [2] in a line: qHTS assay for identifying genotoxic compounds that show differential cytotoxicity against isogenic chicken DT40 cell lines with known DNA damage response pathways - wild type cell line (AID 743012). Note: nearly all actives have a fitted effect of over 60% in size. A digest of the protocol: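 Using parental DT40 (300 cells/well), compounds delivered in DMSO incubate 40 h at 37 C/5% CO2. CellTiter-Glo reagent then stands 30 min at room temperature, and luminescence gives cell viability.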

Assay [3] can be described thus: qHTS assay for identifying genotoxic compounds that show differential cytotoxicity against isogenic chicken DT40 cell lines with known DNA damage response pathways - Rev3 mutant cell line (AID 743014). Note: nearly all actives have a fitted effect of over 55% in size.
Assay [4] can be described thus: qHTS assay for identifying genotoxic compounds that show differential cytotoxicity against isogenic chicken DT40 cell lines with known DNA damage response pathways - Rad54/Ku70 mutant cell line (AID 743015). Note: nearly all actives have a fitted effect of over 60% in size.
The nature of assay [5]: qHTS assay to identify small molecule antagonists of the androgen receptor (AR) signaling pathway - cell viability counter screen (AID 743033; note: nearly all actives have a fitted effect of over 45% in size).
A short description of assay [6]: qHTS assay to identify small molecule antagonists of the androgen receptor (AR) signaling pathway using the MDA cell line - cell viability counter screen (AID 743041; note: nearly all actives have a fitted effect of over 45% in size). In short, it runs like this:
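MDA-kb2 AR-luc cells (MMTV-luciferase, AR/GR responsive) treated with compounds plus R1881 agonist for 16 h at 37C. CellTiter-Fluor added at 15.5 h; fluorescence read after 30 min in the same wells.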

Assay [7] is described as follows: qHTS assay to identify small molecule antagonists of the thyroid receptor (TR) signaling pathway - cell viability counter screen (AID 743064). Note: nearly all actives have a fitted effect of over 50% in size. A digest of the protocol:
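Fluorescence from CellTiter-Fluor, added after 23.5 h exposure at 37 °C, reported viability of GH3.TRE-Luc cells co-treated with compound and 1 nM T3. Measured in the same wells as the luciferase TR readout.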

A short description of assay [8]: qHTS assay to identify small molecule antagonists of the thyroid receptor (TR) signaling pathway (AID 743065). Note: series mostly up to about 70 µM; nearly all actives have a fitted effect of over 55% in size. In short, it runs like this: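 GH3.TRE-Luc rat pituitary cells (two TREs driving luciferase) were dosed with compound, then stimulated with 1 nM T3 (final) for 23.5 h at 37 C. ONE-Glo luminescence was the read-out, with CellTiter-Fluor fluorescence as the cytotoxicity counter-screen.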

Assay [9] has as its system thyroid hormone receptor (rat, GH3 cells). The experiment in a line: qHTS assay to identify small molecule agonists of the thyroid receptor (TR) signaling pathway (AID 743066; calls by dose curve).
Assay [10] can be described thus: qHTS assay to identify small molecule antagonists of the estrogen receptor alpha (ER-alpha) signaling pathway - cell viability counter screen (AID 743074; calls by dose curve;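 note: HEK293 cells carrying ER-alpha-UAS-bla reporter stimulated with 17beta-estradiol; nearly all actives have a fitted effect of over 45% in size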).
Assay [11] concerns the target Estrogen receptor (Homo sapiens) (UniProt P03372). The experiment in a line: qHTS assay to identify small molecule agonists of the estrogen receptor alpha (ER-alpha) signaling pathway (AID 743075; calls by dose curve; note: potency is the fitted concentration of half-maximal effect).
Assay [12] shares this target. The assay is described as follows: qHTS assay to identify small molecule agonists of the estrogen receptor alpha (ER-alpha) signaling pathway using the BG1 cell line (AID 743079). Note: nearly all actives have a fitted effect of over 20% in size. Note: potency is the fitted concentration of half-maximal effect.
Assay [13] is described as follows: qHTS assay to identify small molecule antagonists of the estrogen receptor alpha (ER-alpha) signaling pathway using the BG1 cell line (AID 743080; calls by dose curve;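 note: BG1 cells stimulated with 17beta-estradiol alongside compound; series mostly up to about 70 µM; nearly all actives have a fitted effect of over 25% in size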). A digest of the protocol:
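Endogenous full-length ER-alpha in BG1-Luc-4E2 cells drives a stably integrated 4×ERE luciferase gene; compounds were tested against 17beta-estradiol over 21.5 h, with luminescence and multiplexed viability fluorescence recorded.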

Assay [14] can be described thus: qHTS assay to identify small molecule antagonists of the estrogen receptor alpha (ER-alpha) signaling pathway using the BG1 cell line - cell viability counter screen (AID 743081).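 Note: compound given together with 17beta-estradiol as the ER stimulus; series mostly up to about 70 µM; nearly all actives have a fitted effect of over 45% in size.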
The target of the next assay is Aromatase (Homo sapiens) (UniProt P11511). The experiment in a line: qHTS assay to identify aromatase inhibitors (AID 743083). Note: series mostly up to about 70 µM; nearly all actives have a fitted effect of over 55% in size.
A short description of assay [15]: qHTS assay to identify aromatase inhibitors - cell viability counter screen (AID 743084).
Assay [16] concerns the target Estrogen receptor (Homo sapiens) (UniProt P03372). The experiment in a line: qHTS assay to identify small molecule antagonists of the estrogen receptor alpha (ER-alpha) signaling pathway (AID 743069; active = well fitted curve in the direction sought with a large enough effect in the signal ratio in the repeat runs, not every such curve was filed as active; the % refers to the signal ratio). A digest of the protocol:
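HEK293 ER-alpha-UAS-bla GripTite cells, held overnight in 2% charcoal-stripped FBS, 5,000 cells/well, preincubated 4 h, then compound plus 17beta-estradiol for 18 h at 37C. Beta-lactamase read by LiveBLAzer B/G FRET substrate, 2 h at room temperature.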

Estrogen receptor (Homo sapiens), sequence (P03372 whole entry, looked up): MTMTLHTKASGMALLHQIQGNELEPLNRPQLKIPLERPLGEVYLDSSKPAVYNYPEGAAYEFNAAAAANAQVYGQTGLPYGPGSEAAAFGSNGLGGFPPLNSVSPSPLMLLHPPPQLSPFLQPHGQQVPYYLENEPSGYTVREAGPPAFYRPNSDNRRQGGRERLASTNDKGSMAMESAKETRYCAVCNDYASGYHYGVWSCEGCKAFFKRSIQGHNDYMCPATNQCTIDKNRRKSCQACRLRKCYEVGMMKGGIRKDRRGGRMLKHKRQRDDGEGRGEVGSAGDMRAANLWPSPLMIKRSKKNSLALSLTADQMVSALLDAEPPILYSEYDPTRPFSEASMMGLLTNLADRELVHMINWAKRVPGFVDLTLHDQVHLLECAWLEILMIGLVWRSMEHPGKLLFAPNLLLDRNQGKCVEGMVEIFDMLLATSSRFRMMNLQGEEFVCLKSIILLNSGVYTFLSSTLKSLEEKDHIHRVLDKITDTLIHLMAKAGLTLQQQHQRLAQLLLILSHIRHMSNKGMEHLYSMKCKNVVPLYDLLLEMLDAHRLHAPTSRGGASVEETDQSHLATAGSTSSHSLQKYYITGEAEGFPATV
Aromatase (Homo sapiens), sequence (P11511 whole entry, looked up): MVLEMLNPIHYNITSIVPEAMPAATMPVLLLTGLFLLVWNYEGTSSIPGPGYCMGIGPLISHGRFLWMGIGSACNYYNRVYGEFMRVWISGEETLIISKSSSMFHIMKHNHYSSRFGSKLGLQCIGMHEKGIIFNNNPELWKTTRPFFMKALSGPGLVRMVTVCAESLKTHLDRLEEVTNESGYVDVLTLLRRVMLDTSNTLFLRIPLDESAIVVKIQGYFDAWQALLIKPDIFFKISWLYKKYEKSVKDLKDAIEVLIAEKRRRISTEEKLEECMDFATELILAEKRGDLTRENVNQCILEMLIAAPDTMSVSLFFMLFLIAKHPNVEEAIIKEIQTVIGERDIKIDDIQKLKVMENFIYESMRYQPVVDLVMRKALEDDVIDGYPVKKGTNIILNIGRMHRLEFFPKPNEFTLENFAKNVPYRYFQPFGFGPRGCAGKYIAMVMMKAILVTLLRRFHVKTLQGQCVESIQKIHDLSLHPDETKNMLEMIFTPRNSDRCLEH

As for `CSc1cnccn1`, the compound was called inactive (in assay [1]; in [5]; in assay [9]; in [10]; in assay [13]; with Aromatase (Homo sapiens)). The Potency result in assay [2], in assay [3], in [4], in assay [6], in assay [7] and in assay [8] was “inactive” each time. Besides, the Potency result in assay [11], in assay [12], in assay [14] and in assay [15] was “inactive” each time.

Turning to `O=C=NCC1CCCC(CN=C=O)C1` (stereo unspecified), the outcome in [1], in [5], in assay [9], in [16], in [10] and in [13] was inactive. The call with Aromatase (Homo sapiens) was inactive. Further, the Potency result in assay [2], in assay [3], in assay [4], in [6], in [7] and in assay [11] was “inactive” throughout. Further, the Potency entry in assay [12], in assay [14] and in assay [15] was “inactive” throughout.

As for `COc1c2occc2c(OC)c2c(=O)cc(C)oc12`, the outcome (in [1]; in assay [5]; in [9]; in the assay with Aromatase (Homo sapiens)) was inactive. The Potency result in assay [2], in assay [3], in [4], in assay [6], in [7] and in assay [8] was “inactive” throughout. Further, the Potency result in assay [14] and in assay [15] was “inactive” in each case.

As for `CC(C)OC(=O)OCOP(=O)(CO[C@H](C)Cn1cnc2c(N)ncnc21)OCOC(=O)OC(C)C`, the compound was called inactive in [1], in [5], in assay [9], in assay [16], in [10] and in assay [13]. Besides, the Potency result in assay [2], in [3], in assay [4], in assay [6], in assay [7] and in assay [11] was “inactive” throughout. Besides, the Potency entry in assay [12], in assay [14] and in [15] was “inactive” throughout.

Turning to `CCCCCc1cccc(=O)o1`, the compound was called inactive in assay [1], in assay [5], in [9], in [16], in [10] and in assay [13]. For the same compound, in the assay with Aromatase (Homo sapiens), the compound was classed as inactive. Also, the Potency entry in [2], in assay [3], in assay [4], in assay [6], in [7] and in [11] was “inactive” throughout. For the same compound, the Potency result in [12], in assay [14] and in assay [15] was “inactive” in each case.

In the case of `CCc1occc(=O)c1O`, the call (in assay [1]; in assay [5]; in assay [9]; in assay [10]; in assay [13]; with Aromatase (Homo sapiens)) was inactive. Besides, the Potency result in [2], in assay [3], in assay [4], in assay [6], in assay [7] and in assay [11] was “inactive” each time. Besides, the Potency result in [12], in [14] and in assay [15] was “inactive” each time.

`CC(=O)O[Si](C)(OC(C)=O)OC(C)=O`: the call (in assay [1]; in assay [5]; in assay [9]; in assay [10]; in the assay with Aromatase (Homo sapiens)) was inactive. The Potency result in assay [2], in [3], in assay [4], in [6], in [7] and in assay [8] was “inactive” throughout. For the same compound, the Potency entry in assay [14] and in assay [15] was “inactive” in each case.

Turning to `CCC(=O)CC`, the call (in assay [1]; in [5]; in assay [9]; in assay [10]; with Aromatase (Homo sapiens)) was inactive. Besides, the Potency entry in assay [2], in assay [3], in assay [4], in [6], in assay [7] and in [8] was “inactive” throughout. Besides, the Potency entry in [14] and in assay [15] was “inactive” throughout.

Turning to `CC(=O)OC(C)=O`, the compound was called inactive (in [1]; in assay [5]; in assay [9]; in assay [10]; in the assay with Aromatase (Homo sapiens)). Besides, the Potency result in assay [2], in assay [3], in assay [4], in [6], in [7] and in assay [14] was “inactive” throughout. Moreover, the Potency result in [15] is “inactive”.

Turning to `CC(C)=CCC[C@@](C)(O)[C@H]1CC=C(C)CC1`, the outcome (in assay [1]; in assay [5]; in [9]; in [10]; with Aromatase (Homo sapiens)) was inactive. Further, the Potency result in assay [2], in assay [3], in assay [4], in [6], in assay [7] and in assay [8] was “inactive” throughout. In addition, the Potency entry in assay [14] and in [15] was “inactive” each time.

In the case of `CN(C)CC/C=C1/c2ccccc2COc2ccc(CC(=O)O)cc21`, the outcome in [1], in assay [5], in [9] and in assay [10] was inactive. Besides, the Potency result in [2], in assay [3], in assay [4], in assay [6], in [7] and in assay [8] was “inactive” each time. The Potency entry in [14] was “inactive”.

Consider `CC(CO)(CO)CO`, for which the outcome (in assay [1]; in assay [5]; in assay [9]; in assay [10]; in assay [13]; with Aromatase (Homo sapiens)) was inactive. The Potency result in assay [2], in assay [3], in [4], in [6], in [7] and in [8] was “inactive” throughout. Further, the Potency entry in assay [11], in assay [14] and in assay [15] was “inactive” each time.

Regarding `CC1=NN(c2ccc(S(=O)(=O)O)cc2)C(=O)C1`, the result (in [1]; in assay [5]; in assay [9]; in [10]; in the assay with Aromatase (Homo sapiens)) was inactive. For the same compound, the Potency entry in [2], in assay [3], in [4], in assay [6], in assay [7] and in assay [14] was “inactive” in each case. Also, the Potency entry in assay [15] is “inactive”.

Take `CC1=C(O)C(=O)C(C)O1` (stereo unspecified): the compound was classed as inactive in assay [1], in assay [5], in assay [9], in assay [16], in assay [10] and in assay [13]. Moreover, the outcome with Aromatase (Homo sapiens) was inactive. The Potency entry in [2], in assay [3], in assay [4], in assay [6], in assay [7] and in assay [11] was “inactive” in each case. In addition, the Potency result in assay [12], in assay [14] and in [15] was “inactive” each time.

For the compound `CNCCS(=O)(=O)O`, the call (in assay [1]; in assay [5]; in [9]; in assay [10]; in the assay with Aromatase (Homo sapiens)) was inactive. The Potency entry in assay [2], in assay [3], in assay [4], in assay [6], in assay [7] and in [8] was “inactive” throughout. In addition, the Potency result in assay [14] and in [15] was “inactive” throughout.

As to `CC(C)OC(=O)CCC(=O)OC(C)C`, the result (in [1]; in [5]; in [9]; in assay [10]; with Aromatase (Homo sapiens)) was inactive. Moreover, the Potency entry in assay [2], in [3], in assay [4], in assay [6], in [7] and in assay [14] was “inactive” in each case. The Potency entry in assay [15] is “inactive”.

For `CC/C(C)=N\O[Si](C)(O/N=C(\C)CC)O/N=C(\C)CC`, the call in assay [1], in assay [5], in [9], in assay [16], in assay [10] and in [13] was inactive. Also, the compound was called inactive with Aromatase (Homo sapiens). For the same compound, the Potency entry in assay [2], in assay [3], in [4], in [6], in assay [7] and in assay [11] was “inactive” each time. Also, the Potency result in assay [12], in assay [14] and in assay [15] was “inactive” throughout.

Regarding `CC(C)CCOC(=O)c1ccccc1`, the compound was called inactive (in [1]; in [5]; in [9]; in assay [10]; in the assay with Aromatase (Homo sapiens)). Also, the Potency result in [2], in [3], in assay [4], in assay [6], in assay [7] and in [14] was “inactive” each time. Also, in assay [15], the Potency entry was “inactive”.

Consider `O=[N+]([O-])c1c(Cl)cc(Cl)cc1Cl`, for which the result (in [1]; in assay [5]; in [9]; in assay [10]; with Aromatase (Homo sapiens)) was inactive. The Potency entry in assay [2], in [3], in [4], in assay [6], in assay [7] and in assay [8] was “inactive” in each case. The Potency entry in [14] and in [15] was “inactive” throughout.

As to `c1ccc(B(c2ccccc2)c2ccccc2)cc1`, the result (in assay [1]; in assay [5]; in assay [9]; in assay [10]; with Aromatase (Homo sapiens)) was inactive. Further, the Potency result in [2], in assay [3], in assay [4], in assay [6], in [7] and in [8] was “inactive” throughout. Also, the Potency entry in assay [14] and in assay [15] was “inactive” throughout. Further, the values for the Potency in assay [11] and in assay [12] were 30.9 µM [activator] (active) and 34.3 µM (active), respectively.
